The source of these data is PubChem BioAssay (NCATS).

Assay [1] is described as follows: Quantitative High-Throughput drug screen in 47 multiple myeloma cell lines against the NCATS MIPE library collection: Karpas25_ECACC cell viability assay (AID 1918968; further: nearly all actives have a fitted effect of over 35% in size). In short, it runs like this: (§1)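 Myeloma cells (500 per well) were exposed to MIPE 4.0 compounds by pin transfer and incubated 48 hours at 37C, 5% CO2. Viability was read as ATP by CellTiter-Glo luminescence, normalised to DMSO (100%) and media-only (0%) wells.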

Assay [2] in a line: Quantitative High-Throughput drug screen in 47 multiple myeloma cell lines against the NCATS MIPE library collection: KMS12BM_JCRB cell viability assay (AID 1918971). Further: nearly all actives have a fitted effect of over 35% in size. Summed up:
(§2)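 Relative luminescence from CellTiter-Glo served as the viability signal, referenced to DMSO-treated (100%) and cell-free medium (0%) controls. Treatment lasted 48 hours at 37C with 500 cells per well.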

Assay [3] can be described thus: Quantitative High-Throughput drug screen in 47 multiple myeloma cell lines against the NCATS MIPE library collection: KMS12PE_JCRB cell viability assay (AID 1918972). Further: nearly all actives have a fitted effect of over 30% in size. Summed up: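 Luminescent ATP measurement with CellTiter-Glo gives viability, scaled between DMSO-only wells (100%) and media-only wells (0%). Cells, 500 per well, faced library compounds for 48 hours at 37C.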

A short description of assay [4]: Quantitative High-Throughput drug screen in 47 multiple myeloma cell lines against the NCATS MIPE library collection: KMS26_JCRB cell viability assay (AID 1918975). Further: nearly all actives have a fitted effect of over 45% in size. In short, it runs like this:
as §2

A short description of assay [5]: Quantitative High-Throughput drug screen in 47 multiple myeloma cell lines against the NCATS MIPE library collection: MMM1_PLB cell viability assay (AID 1918976). Further: nearly all actives have a fitted effect of over 35% in size. In short, it runs like this: (§3)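 qHTS format: cells plated (500/well), pin-dosed with MIPE 4.0 compounds, kept 48 h at 37 °C. Readout was CellTiter-Glo luminescence, median RLU.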
Assay [6] in a line: Quantitative High-Throughput drug screen in 47 multiple myeloma cell lines against the NCATS MIPE library collection: NCIH929_DSMZ cell viability assay (AID 1918978). Further: nearly all actives have a fitted effect of over 35% in size. Summed up:
as §3

Assay [7] can be described thus: Quantitative High-Throughput drug screen in 47 multiple myeloma cell lines against the NCATS MIPE library collection: MOLP8_DSMZ cell viability assay (AID 1918977). Further: nearly all actives have a fitted effect of over 45% in size. In short, it runs like this:
as §3

Assay [8] can be described thus: Quantitative High-Throughput drug screen in 47 multiple myeloma cell lines against the NCATS MIPE library collection: KMS20_JCRB cell viability assay (AID 1918973). Further: nearly all actives have a fitted effect of over 45% in size. Summed up: as §1
Assay [9] in a line: Quantitative High-Throughput drug screen in 47 multiple myeloma cell lines against the NCATS MIPE library collection: KMS21BM_JCRB cell viability assay (AID 1918974). Conditions: ATP luminescence, 48 h; viability: at 45.8 µM (top of the series). In short, it runs like this: as §1

Each structure is given as a SMILES string. Records with an inconclusive call do not appear. The source made the active and inactive calls. The call rests on the fitted dose curve; in most records, active means well fitted curve in the direction sought with a large enough effect; inconclusive means small, poorly fitted or top-dose-only effect, or another doubt; inactive means no such curve, though single readings can be large; an effect the other way counts as inactive or inconclusive.
Potency means the concentration at half of the fitted maximal effect.

In the case of `CC(C)(O)CC(=O)NCCn1ccc2ncnc(Nc3ccc(Oc4cccc(C(F)(F)F)c4)c(Cl)c3)c21`, the Potency was 23.5 µM (active) in [1]; 23.5 µM (active) in [2]; 5.9 µM (active) in [3]; 26.4 µM (active) in assay [4]; 20.9 µM (active) in [5]; 26.4 µM (active) in assay [6].
On to `C[C@@H]1CC=CC=CC=CC=C[C@@H](O[C@@H]2O[C@H](C)[C@@H](O)[C@H](N)[C@H]2O)C[C@@H]2O[C@](O)(C[C@@H](O)C[C@@H]3O[C@@H]3C=CC(=O)O1)C[C@H](O)[C@@H]2C(=O)O`, for which the Potency is 20.9 µM (active) in assay [1], 10.5 µM (active) in [2] and 16.6 µM (active) in [6]. In addition, the Potency result in assay [3] and in assay [4] was “inactive” throughout.
On to `CCC(=C(c1ccc(O)cc1)c1ccc(OCCNC)cc1)c1ccccc1`, for which the Potency in assay [1] was 18.7 µM (active); in assay [2] it was 29.6 µM (active); in [3], 23.5 µM (active); in assay [4] it was 26.4 µM (active); in assay [5], 20.9 µM (active); in assay [7], 26.4 µM (active).
Take `COc1nccc(-c2c(-c3ccc(F)cc3)ncn2C2CCNCC2)n1`: the Potency entry in assay [1], in [3] and in [4] was “inactive” in each case. Moreover, the figures for the Potency in assay [2] and in [5] were 20.9 µM (active) and 13.2 µM (active), respectively.
For `CCCCC[C@H](O)C=C[C@H]1[C@H](O)CC(=O)[C@H]1CC=CCCCC(=O)O`, the Potency in [1] is 20.9 µM (active); in assay [2], 20.9 µM (active); in assay [7] it was 16.6 µM (active); in [6] it was 16.6 µM (active). In addition, the Potency entry in assay [3] was “inactive”.
In the case of `O=S(=O)(O)c1ccc2cc(N=Nc3cc(S(=O)(=O)O)c4cccnc4c3O)ccc2c1`, the Potency result in assay [1] and in assay [3] was “inactive” each time. Moreover, the figures for the Potency in [2], in assay [4] and in assay [5] were 16.6 µM (active), 20.9 µM (active) and 3.72 µM (active), respectively.
`CNC(=O)c1ccc2c(C(=Nc3cccc(CN(C)C)c3)c3ccccc3)c(O)[nH]c2c1`: the Potency in assay [1] was 13.2 µM (active); in assay [3], 18.7 µM (active); in assay [4], 0.662 µM (active). Moreover, the Potency result in assay [2] was “inactive”.
As to `CCC(=O)NCC[C@@H]1CCc2ccc3c(c21)CCO3`, the Potency in [1] is 13.2 µM (active); in assay [4] it was 6.62 µM (active); in assay [5] it was 0.59 µM (active). Further, the Potency entry in assay [2] and in assay [3] was “inactive” each time.
For `COc1c(C)cnc(Cn2cnc3c(Cl)nc(N)nc32)c1C`, the Potency in assay [1] is 0.209 µM (active); in [2], 0.187 µM (active); in assay [8], 0.209 µM (active); in [4], 0.209 µM (active); in [7], 0.0935 µM (active); in [6], 0.187 µM (active).
As to `O=C(C=Cc1ccc(O)cc1)c1ccc(O)cc1O`, the Potency in assay [1] is 23.5 µM (active); in assay [2], 20.9 µM (active); in assay [3], 14.8 µM (active); in assay [4], 23.5 µM (active); in [5] it was 5.9 µM (active); in assay [7], 14.8 µM (active).
Consider `Fc1ccc(C(c2ccc(F)cc2)N2CCN(CC=Cc3ccccc3)CC2)cc1`, for which the Potency entry in assay [1], in [2] and in [3] was “inactive” in each case. Further, the Potency in [6] was 18.7 µM (active).
In the case of `CC(=O)NCCC(=O)N[C@@H](CCC(N)=O)C(=O)N[C@@H](CO)C(=O)N[C@@H](CCC(N)=O)C(=O)N[C@@H](CCC(N)=O)C(=O)N[C@H](C(=O)N[C@@H](Cc1ccccc1)C(=O)N[C@]1(C)CCCCCCC=CCCC[C@@](C)(C(=O)N[C@@H](CCC(N)=O)C(=O)N[C@@H](CC(N)=O)C(N)=O)NC(=O)[C@H](CC(C)C)NC(=O)[C@H](CC(C)C)NC(=O)[C@@H](CCCNC(=N)N)NC(=O)[C@H](Cc2c[nH]c3ccccc23)NC(=O)[C@H](CC(C)C)NC(=O)[C@H](CC(N)=O)NC1=O)[C@H](C)O`, the Potency is 26.4 µM (active) in assay [1]; 9.35 µM (active) in assay [2]; 14.8 µM (active) in assay [4]; 5.26 µM (active) in [5]; 23.5 µM (active) in [6]. The Potency entry in assay [3] is “inactive”.
Regarding `O=C1C(CCC(O)c2ccc(F)cc2)C(c2ccc(O)cc2)N1c1ccc(F)cc1` (stereo unspecified), the Potency result in assay [1], in assay [2], in assay [4], in assay [7] and in assay [6] was “inactive” each time. In assay [3], the Potency was 20.9 µM (active).
On to `Cc1cccc2c1CC[C@H](CN1CCC(c3c(Cl)cccc3Cl)CC1)C[C@@H]2O`, for which the Potency in [1] was 18.7 µM (active); in assay [2] it was 16.6 µM (active); in assay [8] it was 20.9 µM (active).
Regarding `CCCCC(C)(C)[C@H](O)C=C[C@H]1[C@H](O)CC(=O)[C@H]1CC=CCCCC(=O)O`, the Potency in assay [1] was 18.7 µM (active); in assay [2] it was 18.7 µM (active); in assay [4], 16.6 µM (active); in [5], 16.6 µM (active). The Potency entry in assay [3] was “inactive”.
Regarding `Cc1ccc(S(=O)(=O)Nc2nc3ccccc3nc2Nc2ccc3nsnc3c2)cc1`, the Potency is 0.645 µM (active) in assay [1]; 11.5 µM (active) in assay [2]; 0.407 µM (active) in [3]; 6.45 µM (active) in assay [7]; 7.24 µM (active) in assay [6].
Turning to `COc1cc(CNC(=O)CCCCC=CC(C)C)ccc1O`, the Potency result in [1], in assay [2] and in [3] was “inactive” in each case. In addition, in assay [6], the Potency was 18.7 µM (active).
Take `CCC(=O)N1CCN(c2ccc(-n3c(=O)ccc4cnc5ccc(-c6cnc7ccccc7c6)cc5c43)cc2C(F)(F)F)CC1`: the Potency in [1] is 0.0332 µM (active); in [2], 0.0047 µM (active); in assay [9], 0.0372 µM (active); in assay [4], 0.0743 µM (active); in assay [7] it was 0.0332 µM (active).
Take `CN(C)CCCNC(=O)c1ccc(-c2cc(O)c3ncccc3c2)cc1`: the Potency was 18.7 µM (active) in [1]; 9.35 µM (active) in assay [2]; 20.9 µM (active) in assay [3]; 11.8 µM (active) in [5]; 23.5 µM (active) in assay [6].
For `C[C@H]1COC2=C1C(=O)C(=O)c1c2ccc2c1CCCC2(C)C`, the Potency in assay [1] was 4.69 µM (active); in [2] it was 18.7 µM (active); in assay [8] it was 10.5 µM (active); in [4], 29.6 µM (active); in assay [7], 20.9 µM (active).
Take `O=C(O)CCNc1cc(N2CCc3ccccc3CC2)nc(-c2ccccn2)n1`: the figures for the Potency in assay [1] and in assay [2] were 16.6 µM (active) and 0.0372 µM (active), respectively. The Potency entry in [3], in assay [4] and in assay [6] was “inactive” each time.
